Rows were chosen to be rich in hits. Some 4.3% of all compounds tested hit in one or more screens of this group.
dFosB act-1 – activators of delta FosB homodimer, primary screen, biochemical, fluorescence polarization, TAMRA-CDK5 oligo, single point | Protein FosB (Mus musculus), P13346 | purified delta FosB; percent of positive-control signal above neutral wells | activation, % at 25 µM | actives 0.99% (n = 340,000) | AID 493131, 2011;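 active means mean activation above about 17%, with every replicate also reaching it, limit read from the data, passing the limit was not always enough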
UBC13 polyUb – UBC13 polyubiquitin chain formation inhibitors, primary screen, biochemical, TR-FRET, uHTS. Ubiquitin-conjugating enzyme E2 N (Homo sapiens), P61088. inhibition, % at 20 µM. actives 0.47% (n = 330,000). AID 485273, 2010; in the data active means inhibition above about 45%, passing the limit was not always enough
Target sequence (P61088 whole entry, looked up): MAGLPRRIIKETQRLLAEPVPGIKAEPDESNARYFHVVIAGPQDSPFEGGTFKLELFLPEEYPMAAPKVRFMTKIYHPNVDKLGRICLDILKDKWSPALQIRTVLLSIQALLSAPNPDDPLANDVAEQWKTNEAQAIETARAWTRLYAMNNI
CR mimetic SO – reduction of superoxide in aged yeast, primary screen, HTS; S. cerevisiae aged cells, superoxide DHE fluorescence; hits give low values; superoxide response (% of plate mean), % at 10 µM; actives 0.18% (n = 330,000); AID 2690, 2010;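 active means superoxide response under a set limit, about three screen SD below normal, cut at about 65% in these data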;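 further: yeast aged for seven days with compound at 30 °C before DHE staining; 100% = average MFI of all compound-treated wells on the plate with controls excluded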
NR3A LBD binder – binders of NR3A ligand-binding domain, primary screen, biophysical, differential scanning fluorimetry, uHTS | Glutamate receptor ionotropic, NMDA 3A (GRIN3A) ligand-binding domain | NR3A LBD differential scanning fluorimetry, Tm shift; 0% = protein alone, 100% = glycine-bound protein | Tm shift relative to glycine control, % at 25 µM | actives 2.5% (n = 340,000);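 active means melting temperature shift of at least 10% of the positive control shift, at one fixed dose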
NALP1 inh – NALP1 inflammasome inhibitors in reconstituted yeast, colorimetric, S. cerevisiae, triplicate retest | S. cerevisiae NALP1/ASC/caspase-1 growth, X-gal OD620, 72 h | actives 0.61% (n = 280,000) | inhibition, % at 10 µM; in the data active means inhibition mostly above about 24%, no sharp cut-off; inactive means mostly below about 32%
dFosB act-2 – activators of mouse delta FosB DNA binding, confirmation, biochemical, fluorescence polarization, TAMRA-CDK5 oligo, cherry-picked samples | 2,400 tested, under 10 active | purified delta FosB; normalised: neutral wells 0, positive control 100 | activation, % at 24.9 µM | shares compounds with dFosB act-1;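 active means highest replicate activation at or above 34% and every replicate reaching that threshold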;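 further: higher polarization means more probe DNA bound by delta FosB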
The depositor's hits bear a star; . = no result given.

SMILES	dFosB act-1	UBC13 polyUb	CR mimetic SO	NR3A LBD binder	NALP1 inh	dFosB act-2
Cc1cc(N2CCN(C(=O)c3cccs3)CC2)c(F)cc1[N+](=O)[O-]	-10	-2	110	1	-2	.
COC(=O)c1nn(-c2ccccc2)nc1-c1nn(-c2ccccc2)nc1C(=O)OC	23*	-3	105	1	10	3
N#Cc1c(-c2ccc(Cl)cc2)c2c([nH]c1=O)-c1ccccc1OC2	-15	4	104	1	.	.
Cc1ccc(S(=O)(=O)N2CCCCC2)cc1NC(=O)c1c(-c2ccccc2)noc1C	18*	6	90	-1	.	5
Cc1nn(-c2nc3ccccc3s2)c(N)c1-c1ccccc1	0	-7	93	-11	28	.
COc1cc(/C=C/c2nc(N)nc(-c3ccccc3O)n2)cc(OC)c1OC	34*	16	111	0	22	3
CC(=O)Nc1ccc(NC(=O)COc2ccc(S(=O)(=O)N3CCCC3)cc2)cc1	-10	-5	84	0	-7	.
COC(=O)c1cc(OC)c(OC)cc1NC(=S)Nc1cc(Cl)ccc1OC	-7	43	104	-3	12	.
Cc1[nH]c2ccccc2c1/C=N/NC(=O)c1cc(C(C)C)[nH]n1	-8	-6	99	-4	.	.
CCN(CC)CCNc1ccnc2cc(Cl)ccc12	9	5	99	0	37	.
Cc1c(C)c2ccc(OCC(=O)Nc3cccnc3)c(C)c2oc1=O	-12	9	91	1	5	.
COc1cc(NC(=O)c2cc(-c3cccnc3)nc3ccc(Br)cc23)cc(OC)c1	63*	17	116	10*	13	1
Cc1cccc(NC(=O)NNC(=O)c2cc(-c3ccccc3Cl)nc3ccccc23)c1	20*	-21	99	8	-5	0
CN1CCCN(C(=O)c2cc(-c3cccc4ccccc34)nc3ccccc23)CC1	-6	26	93	-3	.	.
CC[C@]12c3[nH]c4cc(CCC(=O)N(C)C)ccc4c3CCN1C(=O)[C@@H](CC(=O)NCc1ccco1)C[C@@H]2C(=O)N1CCN(C(=O)C2CC2)CC1	-12	.	96	0	.	.
O=C(CSCc1nc2c(nnn2Cc2ccc(F)cc2)c(=O)[nH]1)Nc1c(Cl)cc(Cl)cc1Cl	29*	-5	112	-3	12	-2
COc1ccccc1NC(=O)c1ccc(NC(=O)COC(=O)c2cccnc2Cl)cc1	-5	4	100	6	.	.
O=C(Nc1ccc(OC(F)(F)F)cc1)N1CCN(c2ccnc3cc(Cl)ccc23)CC1	39*	-4	113	7	.	-4
CSc1cccc(NC(=O)NCc2cccc(CNC(=O)Nc3cccc(SC)c3)c2)c1	25*	-8	96	16*	.	5
CCNC(=O)c1c(NC(=O)C2COc3ccccc3O2)sc2c1CCCC2 (configuration not stated)	27*	-3	102	-3	4	-2
Cc1ccccc1NC(=O)Cn1nnc2c(cnn2-c2ccc(F)cc2)c1=O	18*	-4	123	2	4	4
C/C(N)=C(/C#N)C(=O)CSc1nc2ccccc2c(=O)n1Cc1ccc(C)cc1	21*	15	97	-17	0	5
O=C(Nc1ccc(Br)cc1)C1OCCc2ccccc21 (configuration not stated)	-1	17	99	3	.	.
COc1cccc(C2c3c(oc4cc(C)c(C)cc4c3=O)C(=O)N2CCCN(C)C)c1 (configuration not stated)	38*	13	107	-1	-3	4
COc1ccc(-c2cc(C(=O)Nc3ccc(C(N)=O)cc3)c3ccccc3n2)cc1	37*	17	110	1	25	8
COc1ccc(C(=O)NNC(=O)C(=O)Nc2ccc(C)cc2)cc1	-3	-1	98	-6	21	.
CN(C)CCCn1c(SCC(=O)N2c3ccccc3Sc3ccccc32)nc2ccccc2c1=O	24*	.	99	-4	30	0
CN(C(=O)COC(=O)Cn1cnc2ccccc21)C1CCCCC1	-3	6	85	-2	.	.
Cc1ccc(S(=O)(=O)N2CCN(C(=O)c3sccc3-c3ccccc3)CC2)cc1	-9	-11	105	1	16	.

Source: PubChem BioAssay
